For 13 compounds, Percent Effect results are on record in ChEMBL document CHEMBL3988442, “University of Dundee, Small-Polar-MMV Screening Library” (2021).

For some of these results: Results with a measured potency or affinity are listed apart.

Common to all, as to design: scale not given: direction of the effect not stated beside the values
Assay [1] has as its target Protein translocase subunit SecA (Escherichia coli (strain K12)) (UniProt P10408). Nature of the assay: Assay to Identify E. coli SecA ATPase Inhibitors. The class given is functional. The following applies: 30 µM.
In assay [2] the target is T1, Ubiquitin-activating enzyme e1, putative (Leishmania donovani (strain BPK282A1)) (UniProt E9BSI1).
T1 sequence (whole entry): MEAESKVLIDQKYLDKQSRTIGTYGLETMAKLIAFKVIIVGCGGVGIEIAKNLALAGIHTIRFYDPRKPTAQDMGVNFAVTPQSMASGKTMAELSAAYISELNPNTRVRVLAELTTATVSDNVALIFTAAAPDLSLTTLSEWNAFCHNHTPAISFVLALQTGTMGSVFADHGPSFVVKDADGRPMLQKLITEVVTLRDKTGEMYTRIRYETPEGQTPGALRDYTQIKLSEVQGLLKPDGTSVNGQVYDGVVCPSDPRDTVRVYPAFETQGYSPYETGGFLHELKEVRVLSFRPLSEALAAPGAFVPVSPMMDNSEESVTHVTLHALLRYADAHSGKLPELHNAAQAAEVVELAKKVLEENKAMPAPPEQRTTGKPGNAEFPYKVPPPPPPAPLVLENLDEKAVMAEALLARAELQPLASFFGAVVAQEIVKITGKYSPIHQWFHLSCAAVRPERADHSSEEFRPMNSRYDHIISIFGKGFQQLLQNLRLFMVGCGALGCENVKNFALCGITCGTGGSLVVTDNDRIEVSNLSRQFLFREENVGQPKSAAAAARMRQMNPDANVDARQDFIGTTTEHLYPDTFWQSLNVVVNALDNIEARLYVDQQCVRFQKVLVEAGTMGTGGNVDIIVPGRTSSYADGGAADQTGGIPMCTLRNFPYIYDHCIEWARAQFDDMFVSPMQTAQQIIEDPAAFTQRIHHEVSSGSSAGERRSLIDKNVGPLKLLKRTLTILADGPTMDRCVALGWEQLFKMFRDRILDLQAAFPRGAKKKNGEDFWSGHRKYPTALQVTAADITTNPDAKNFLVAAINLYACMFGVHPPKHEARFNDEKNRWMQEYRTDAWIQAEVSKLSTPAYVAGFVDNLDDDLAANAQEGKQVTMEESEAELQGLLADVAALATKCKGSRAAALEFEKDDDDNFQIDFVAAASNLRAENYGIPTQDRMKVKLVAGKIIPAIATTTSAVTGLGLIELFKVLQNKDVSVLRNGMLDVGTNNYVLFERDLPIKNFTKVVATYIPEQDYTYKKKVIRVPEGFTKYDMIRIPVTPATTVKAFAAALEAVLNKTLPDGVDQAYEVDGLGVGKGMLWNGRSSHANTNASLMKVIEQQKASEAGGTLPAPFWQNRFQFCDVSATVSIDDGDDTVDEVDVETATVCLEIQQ
Nature of the assay: Leishmania donovani Ubiquitin Activating Enzyme (LdE1). The class given is functional. The settings on record: 30 µM.

The target of assay [3] is Sialic acid-binding Ig-like lectin 9 (Homo sapiens) (UniProt Q9Y336). Nature of the assay: Hs-Siglec9 ALPHAscreen SOP 20170721. The settings on record: 10 µM.
In another assay the test system is Trypanosoma cruzi. Nature of the assay: Trypanosoma cruzi phosphomannomutase and mannose-1-phosphate guanylyltransferase assay. It counts as functional. The settings on record: 10 µM.
Assay [4] deals with T2, Arginase-2, mitochondrial (Homo sapiens) (UniProt P78540).
T2 sequence (whole entry): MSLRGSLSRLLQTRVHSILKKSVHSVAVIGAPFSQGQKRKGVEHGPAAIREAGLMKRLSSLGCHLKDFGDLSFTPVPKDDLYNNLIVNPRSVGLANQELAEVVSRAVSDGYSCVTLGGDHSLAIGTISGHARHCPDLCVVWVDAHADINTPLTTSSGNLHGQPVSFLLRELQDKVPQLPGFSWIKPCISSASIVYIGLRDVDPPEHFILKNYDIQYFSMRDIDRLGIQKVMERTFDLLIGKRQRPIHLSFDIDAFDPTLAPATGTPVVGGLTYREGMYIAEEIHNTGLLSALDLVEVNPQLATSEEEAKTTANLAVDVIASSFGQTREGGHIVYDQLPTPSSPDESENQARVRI
Nature of the assay: in vitro enzyme assay to detect the production of urea directly proportional to the activity of Arginase II. Also: in the data most compounds retested in dose-response had high values. The following applies: 33.3 µM. The class given is functional.

Assay [5] concerns the target T3, Proteasome subunit beta (Trypanosoma cruzi) (UniProt O96673).
T3 sequence (whole entry): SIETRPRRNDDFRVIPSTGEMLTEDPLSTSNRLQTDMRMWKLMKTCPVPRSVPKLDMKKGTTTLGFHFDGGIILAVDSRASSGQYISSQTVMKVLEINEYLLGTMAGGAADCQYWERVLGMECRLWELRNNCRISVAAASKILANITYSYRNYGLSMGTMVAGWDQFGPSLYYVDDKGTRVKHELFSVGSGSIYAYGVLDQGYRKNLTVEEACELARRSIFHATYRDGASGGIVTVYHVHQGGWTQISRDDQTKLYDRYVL
Description: Trypanosoma cruzi proteasome chymotrypsin-like activity (TcProtChymo) assay. Also: in the data most compounds retested in dose-response had high values. It counts as functional. The settings on record: 9.37 µM.

For the next assay, the species on record is Homo sapiens. Nature of the assay: To identify inhibition of the IFN signalling (Jak-Stat) pathway via expression of an eGFP reporter gene under the control of an IFN-stimulated response element (ISRE) containing MxA promoter. The class given is functional. The settings on record: 30 µM. In general terms: Reporter assays use an easily measured gene product as a stand-in for the process of interest.

Assay [6] deals with T4, Tyrosyl-tRNA synthetase, putative (Trypanosoma cruzi (strain CL Brener)) (UniProt Q4DSP6).
T4 sequence (whole entry): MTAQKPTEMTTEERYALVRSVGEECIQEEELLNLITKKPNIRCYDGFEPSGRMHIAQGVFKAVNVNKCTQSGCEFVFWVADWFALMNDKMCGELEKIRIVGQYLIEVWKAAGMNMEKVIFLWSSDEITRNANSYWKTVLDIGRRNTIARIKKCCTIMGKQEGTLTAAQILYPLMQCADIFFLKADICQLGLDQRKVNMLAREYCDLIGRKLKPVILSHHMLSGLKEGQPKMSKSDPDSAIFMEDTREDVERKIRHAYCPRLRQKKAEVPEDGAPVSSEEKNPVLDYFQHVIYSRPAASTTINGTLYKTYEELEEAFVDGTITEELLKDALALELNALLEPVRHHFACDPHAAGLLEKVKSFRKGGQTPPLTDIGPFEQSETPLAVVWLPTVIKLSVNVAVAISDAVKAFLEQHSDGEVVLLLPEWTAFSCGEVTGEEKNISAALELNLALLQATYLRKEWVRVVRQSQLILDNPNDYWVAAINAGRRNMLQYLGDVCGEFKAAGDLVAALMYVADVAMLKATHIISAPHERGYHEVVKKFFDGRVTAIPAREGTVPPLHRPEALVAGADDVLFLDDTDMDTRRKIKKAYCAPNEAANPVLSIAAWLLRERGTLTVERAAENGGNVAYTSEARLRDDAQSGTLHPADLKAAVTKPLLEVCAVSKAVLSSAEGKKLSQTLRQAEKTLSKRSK
Description: Trypanosoma cruzi tyrosyl tRNA synthetase (TcYRS) _High Tyrosine SOP. Also: in the data most compounds retested in dose-response had high values. The class given is functional. The following applies: 30 µM.

The target in assay [7] is T4, Tyrosyl-tRNA synthetase, putative (Trypanosoma cruzi (strain CL Brener)). Description: Trypanosoma cruzi tyrosyl tRNA synthetase (TcYRS) SOP. The settings on record: 30 µM. The class given is functional.
Assay [8] concerns the target Chromo domain-containing protein 1 (Saccharomyces cerevisiae (strain ATCC 204508 / S288c) (Baker's yeast)) (UniProt P32657). Description: ScCHD-1 Enzyme Inhibition Assay. Also: in the data most compounds retested in dose-response had high values. The class given is functional. The settings on record: 30 µM.

Protein translocase subunit SecA (Escherichia coli (strain K12)), sequence (P10408 whole entry): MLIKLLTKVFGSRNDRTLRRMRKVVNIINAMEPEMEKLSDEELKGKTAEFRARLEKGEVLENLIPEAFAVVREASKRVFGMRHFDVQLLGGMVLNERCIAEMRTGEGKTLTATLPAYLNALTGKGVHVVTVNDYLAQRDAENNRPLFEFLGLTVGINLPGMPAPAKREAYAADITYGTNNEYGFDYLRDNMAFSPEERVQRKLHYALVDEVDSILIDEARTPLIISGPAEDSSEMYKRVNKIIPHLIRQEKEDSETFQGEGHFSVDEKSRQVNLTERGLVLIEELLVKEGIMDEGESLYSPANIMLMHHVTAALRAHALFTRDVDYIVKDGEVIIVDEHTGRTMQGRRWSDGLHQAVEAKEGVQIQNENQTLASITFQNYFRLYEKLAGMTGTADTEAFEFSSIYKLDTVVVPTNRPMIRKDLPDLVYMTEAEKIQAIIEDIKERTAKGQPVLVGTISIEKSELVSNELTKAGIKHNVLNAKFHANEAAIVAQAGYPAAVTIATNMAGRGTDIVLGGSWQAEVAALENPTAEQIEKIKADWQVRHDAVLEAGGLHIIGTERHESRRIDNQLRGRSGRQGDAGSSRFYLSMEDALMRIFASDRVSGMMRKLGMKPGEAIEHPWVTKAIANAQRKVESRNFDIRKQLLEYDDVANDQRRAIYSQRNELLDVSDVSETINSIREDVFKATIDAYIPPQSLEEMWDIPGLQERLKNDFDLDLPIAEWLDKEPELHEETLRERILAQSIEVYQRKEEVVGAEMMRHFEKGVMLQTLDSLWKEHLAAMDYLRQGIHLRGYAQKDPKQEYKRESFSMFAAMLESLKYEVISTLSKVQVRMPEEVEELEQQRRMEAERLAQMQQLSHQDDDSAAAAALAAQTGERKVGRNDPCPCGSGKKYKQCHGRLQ
Chromo domain-containing protein 1 (Saccharomyces cerevisiae (strain ATCC 204508 / S288c) (Baker's yeast)), sequence (P32657 whole entry, the tested form may be a part): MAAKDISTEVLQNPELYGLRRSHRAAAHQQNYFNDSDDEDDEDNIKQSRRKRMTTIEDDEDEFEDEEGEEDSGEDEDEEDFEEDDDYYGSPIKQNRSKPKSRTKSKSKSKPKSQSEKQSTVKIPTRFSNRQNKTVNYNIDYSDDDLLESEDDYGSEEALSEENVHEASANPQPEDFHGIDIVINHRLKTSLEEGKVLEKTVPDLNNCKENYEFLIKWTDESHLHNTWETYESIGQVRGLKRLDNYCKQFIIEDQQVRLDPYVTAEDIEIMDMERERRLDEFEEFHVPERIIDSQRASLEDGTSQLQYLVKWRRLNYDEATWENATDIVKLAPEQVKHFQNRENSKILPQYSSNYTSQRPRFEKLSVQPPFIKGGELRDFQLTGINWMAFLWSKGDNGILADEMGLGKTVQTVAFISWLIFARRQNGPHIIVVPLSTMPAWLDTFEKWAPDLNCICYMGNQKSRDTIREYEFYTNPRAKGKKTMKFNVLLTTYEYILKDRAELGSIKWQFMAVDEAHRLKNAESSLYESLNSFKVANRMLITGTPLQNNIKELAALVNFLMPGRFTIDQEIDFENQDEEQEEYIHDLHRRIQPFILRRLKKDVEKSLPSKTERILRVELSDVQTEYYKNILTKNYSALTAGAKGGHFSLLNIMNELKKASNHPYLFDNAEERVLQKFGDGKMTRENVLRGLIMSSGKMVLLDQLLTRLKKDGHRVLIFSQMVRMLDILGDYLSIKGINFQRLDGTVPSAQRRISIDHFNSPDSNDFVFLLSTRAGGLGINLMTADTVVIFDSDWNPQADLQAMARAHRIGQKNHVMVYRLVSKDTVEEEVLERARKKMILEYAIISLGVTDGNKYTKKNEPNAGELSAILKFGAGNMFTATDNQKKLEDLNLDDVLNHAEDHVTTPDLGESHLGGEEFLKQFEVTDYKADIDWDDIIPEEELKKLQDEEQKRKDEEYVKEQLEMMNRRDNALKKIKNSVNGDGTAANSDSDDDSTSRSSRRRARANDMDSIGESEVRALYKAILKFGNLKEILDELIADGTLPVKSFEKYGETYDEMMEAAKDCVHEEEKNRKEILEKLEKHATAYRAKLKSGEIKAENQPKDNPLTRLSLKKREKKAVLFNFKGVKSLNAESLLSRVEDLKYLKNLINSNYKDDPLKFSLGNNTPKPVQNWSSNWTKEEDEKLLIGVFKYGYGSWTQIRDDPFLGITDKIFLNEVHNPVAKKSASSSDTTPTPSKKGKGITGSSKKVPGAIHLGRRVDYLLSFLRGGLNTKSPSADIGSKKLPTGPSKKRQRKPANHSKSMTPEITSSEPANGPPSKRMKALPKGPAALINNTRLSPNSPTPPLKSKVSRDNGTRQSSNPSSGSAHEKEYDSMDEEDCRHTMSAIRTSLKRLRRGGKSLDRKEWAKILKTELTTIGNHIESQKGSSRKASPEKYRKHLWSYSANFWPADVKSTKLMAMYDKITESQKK
Sialic acid-binding Ig-like lectin 9 (Homo sapiens), sequence (Q9Y336 whole entry): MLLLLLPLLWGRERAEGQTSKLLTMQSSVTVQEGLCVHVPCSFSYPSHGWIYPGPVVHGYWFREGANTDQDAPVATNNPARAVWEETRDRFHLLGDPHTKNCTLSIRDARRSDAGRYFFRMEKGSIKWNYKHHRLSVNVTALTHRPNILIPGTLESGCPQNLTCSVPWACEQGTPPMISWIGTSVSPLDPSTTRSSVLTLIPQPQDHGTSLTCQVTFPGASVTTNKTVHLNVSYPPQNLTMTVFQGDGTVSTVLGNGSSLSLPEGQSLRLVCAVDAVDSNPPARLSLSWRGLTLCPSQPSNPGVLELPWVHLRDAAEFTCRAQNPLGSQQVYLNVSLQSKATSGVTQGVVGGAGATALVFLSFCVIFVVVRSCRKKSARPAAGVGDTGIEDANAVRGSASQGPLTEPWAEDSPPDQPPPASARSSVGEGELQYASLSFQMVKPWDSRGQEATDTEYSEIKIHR

Regarding `COc1cccc(-n2nnc(C(=O)N3CCCC3)c2C)c1`, the Percent Effect in [1] is -0.683%; in [2], 10.3%; in assay [3], -7.88%; with Trypanosoma cruzi, 2.72%; in assay [4], 4.92%; in [5] it was 7.25%. For the same compound, the Percent Effect in the assay filed under Homo sapiens is 6.63%; in [6], 7.18%; in assay [7], 13.2%; in assay [8], -3.38%.

Take `CCN(Cc1cccc2c1OCO2)C(=O)Nc1ccncc1`: the Percent Effect in [1] was -0.455%; in [2], -2.6%; in assay [3], 12.1%; with Trypanosoma cruzi, -2.8%; in assay [4], -2.25%; in [5], 2.81%. Moreover, the Percent Effect in the assay listed under Homo sapiens amounted to 34.4%; in [6], 0.98%; in [7], 0%; in [8], 5.59%.

As to `CC(C)(C)C(=O)N1C[C@H](c2ccsc2)[C@H]2CN(Cc3cccs3)CC[C@H]21`, the Percent Effect was -0.241% in [1]; 17.3% in assay [2]; -5.01% in assay [3]; 2.37% in the assay with Trypanosoma cruzi; 2.65% in assay [4]; 17.1% in assay [5]. For the same compound, the Percent Effect in the assay listed under Homo sapiens is 56.8%; in assay [6], 2.12%; in [7] it was 17.5%; in assay [8], -22%.

Consider `CC(C)n1[nH]c(=O)c2c1NC(=O)CC2c1ccc2ncccc2c1` (stereo not given), for which the Percent Effect in assay [1] was -1.16%; in assay [2], 5.41%; in assay [3] it was 0.703%; with Trypanosoma cruzi, -2.62%; in [4], -5.94%; in assay [5], 10.6%. Besides, the Percent Effect came to 17.7% in the assay filed under Homo sapiens, 4.79% in [6], 9.76% in assay [7] and 2.28% in assay [8].

On to `O=C(c1cc(C2CC2)on1)N1CCCC(n2cncn2)C1` (stereo not given), for which the Percent Effect is -3.26% in assay [1]; 15.4% in assay [2]; -20% in assay [3]; 9.48% in the assay on Trypanosoma cruzi; -0.82% in [4]; 20.7% in assay [5]. Besides, the Percent Effect in the assay filed under Homo sapiens stood at 15.6%; in [6], 4.31%; in [7], 22.9%; in assay [8], 30.2%.

As to `Cc1noc(C2CCN(C(=O)CCNc3ncccn3)CC2)n1`, the Percent Effect in assay [1] is -0.897%; in [2], 12.8%; in assay [3], -14%; in the assay on Trypanosoma cruzi, 5.92%; in assay [4], 0%; in [5], 9.98%. For the same compound, the Percent Effect was 14.8% in the assay listed under Homo sapiens, 6.22% in [6], 22.9% in assay [7] and -4.88% in assay [8].

With `O=C(c1ccccn1)N1CCN(c2ccc(-c3cccnc3)nn2)CC1`, the Percent Effect in assay [1] was -3.31%; in [2], 11.7%; in assay [3], 4.87%; with Trypanosoma cruzi it was 1.31%; in assay [4] it was 4.11%; in assay [5], 21.7%. In addition, the Percent Effect was 1.87% in the assay listed under Homo sapiens, 0.966% in assay [6], 10% in assay [7] and -7.95% in assay [8].

In the case of `Cc1cnn(C(C)C2CC2)c1NC(=O)c1ccncc1` (stereo not given), the Percent Effect is -9.84% in assay [1]; -5.41% in assay [2]; -2.58% in assay [3]; -1.26% in the assay with Trypanosoma cruzi; 1.75% in [4]; 5.82% in assay [5]. Besides, the Percent Effect is -1.9% in the assay listed under Homo sapiens, -1.6% in assay [6], 0% in [7] and -0.204% in assay [8].

Regarding `O=C1CN(Cc2ccc(-c3ccccc3C(=O)O)cc2)CCN1`, the Percent Effect in assay [1] was 1.19%; in assay [2], 12%; in assay [3], -5.14%; with Trypanosoma cruzi it was -4.73%; in assay [4], -1.33%; in [5], 14.1%. Further, the Percent Effect was 27.5% in the assay filed under Homo sapiens, 1.06% in assay [6], 0% in assay [7] and -24.4% in assay [8].

Consider `Cc1ccn(CCC(=O)N2CCOC(c3nc(-c4cccs4)no3)C2)n1` (stereo not given), for which the Percent Effect was 1.88% in [1]; 9.33% in assay [2]; 1.5% in assay [3]; -5.52% with Trypanosoma cruzi; 4.42% in assay [4]; 8.7% in assay [5]. The Percent Effect was 7.42% in the assay listed under Homo sapiens, 2.12% in assay [6], 10% in [7] and -26.2% in assay [8].

For the compound `O=C(NCc1cc(O)ncn1)C1CCOc2ccccc2C1` (stereo not given), the Percent Effect in assay [1] is -6.27%; in assay [2], 5.41%; in [3], 6.22%; in the assay on Trypanosoma cruzi it was 1.26%; in assay [4] it was 5.94%; in [5] it was 14.4%. Further, the Percent Effect in the assay listed under Homo sapiens is 15.2%; in assay [6], 6.92%; in assay [7], 12.2%; in [8], -2.81%.

On to `CS(=O)(=O)Cc1cccc(C(=O)N2CCCC(n3cccn3)C2)c1` (stereo not given), for which the Percent Effect in assay [1] was -3.02%; in [2], 2.56%; in assay [3] it was -5.84%; in the assay on Trypanosoma cruzi, -5.92%; in assay [4] it was -1.23%; in [5] it was 4.69%. For the same compound, the Percent Effect in the assay listed under Homo sapiens is 24.6%; in assay [6] it was 2.39%; in assay [7], 1.21%; in [8], -5.08%.

For `Cc1ccc(C(N)c2cccc(S(C)(=O)=O)c2)cc1` (stereo not given), the Percent Effect in [1] is -4.76%; in [2], 10.7%; in assay [3], 8.28%; in the assay with Trypanosoma cruzi it was -1.81%; in [4], 5.76%; in assay [5], 5.34%. For the same compound, the Percent Effect in the assay filed under Homo sapiens was 27%; in assay [6] it was 4.74%; in assay [7], 5.13%; in assay [8], -9.27%.
